FBW7 activator – activators of human E3 ligase FBW7; Q969H0; AlphaScreen FBW7–phospho-cyclin E peptide binding, activator screen; normalized activity (activation), % at 26.1 µM; hit rate 0.13% among 650,000; AID 1259310; in the data active = normalized activity above about 1.9%;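 note: purified mutant Fbw7 with reduced substrate affinity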
Target sequence (Q969H0 whole entry, looked up): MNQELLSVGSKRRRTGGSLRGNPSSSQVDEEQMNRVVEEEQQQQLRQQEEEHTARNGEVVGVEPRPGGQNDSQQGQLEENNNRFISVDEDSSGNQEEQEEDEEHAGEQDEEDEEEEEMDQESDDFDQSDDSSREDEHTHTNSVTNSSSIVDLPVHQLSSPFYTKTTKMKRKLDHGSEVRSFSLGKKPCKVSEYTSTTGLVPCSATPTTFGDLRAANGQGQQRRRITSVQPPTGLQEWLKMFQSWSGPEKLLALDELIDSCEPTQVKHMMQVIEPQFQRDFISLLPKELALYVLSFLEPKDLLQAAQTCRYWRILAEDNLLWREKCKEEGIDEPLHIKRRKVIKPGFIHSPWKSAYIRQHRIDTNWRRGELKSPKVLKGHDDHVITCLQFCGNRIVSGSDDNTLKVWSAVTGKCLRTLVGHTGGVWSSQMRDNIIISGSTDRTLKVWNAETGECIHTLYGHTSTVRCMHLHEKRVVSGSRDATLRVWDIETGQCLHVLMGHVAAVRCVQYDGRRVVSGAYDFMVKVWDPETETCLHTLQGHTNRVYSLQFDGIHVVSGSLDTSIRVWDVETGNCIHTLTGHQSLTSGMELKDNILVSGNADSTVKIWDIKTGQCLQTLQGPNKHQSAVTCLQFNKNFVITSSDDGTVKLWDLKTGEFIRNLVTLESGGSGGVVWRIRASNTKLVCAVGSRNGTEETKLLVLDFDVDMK
TEAD-YAP block – TEAD-YAP interaction inhibition | AID 1259422 | hit rate 1.4% among 640,000 | inhibition, % at 9.12 µM | HEK-TIYL cells, TEAD-Gal4/YAP UAS-luciferase luminescence; in the data active = inhibition above about 32%;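 note: 0% = median of test compound wells and 100% = reference inhibitor wells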
MITF primary – human MITF inhibition, primary screen; O75030; AlphaScreen MITF homodimerization, bead proximity signal; inhibition, % at 2.6 µM; hit rate 0.91% among 650,000; AID 1259374; in the data active = inhibition above about 50%;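 note: 0% = vehicle wells with protein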
GPR151 ag – human GPR151 activation | Q8TDV0 | PathHunter beta-arrestin GPR151 cells, luminescence | activation, % at 11.2 µM | hit rate 1% among 650,000; in the data active = activation above about 4.9%;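 note: 0% = median of compound wells and 100% = cells with positive control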
* marks the source's active call; other numbers are inactive results; . = no result given. Sampled rows, rich in hits. Any-hit rate of the full collection: about 3.5%.

SMILES	FBW7 activator	TEAD-YAP block	MITF primary	GPR151 ag
COCCN(Cc1cccnc1)C(Cc1ccccc1)C1CCN(Cc2cnn(C)c2)CC1 (centres undefined)	7.6*	5.7	-4.5	2.2
Cc1nc2ccc(NC(=O)c3ccc(S(=O)(=O)N(C)C)cc3)cc2c(=O)n1-c1ccc(Cl)cc1	0.4	37.6*	18.7	-0.4
N#Cc1ccc(C(=O)Nc2sccc2C(N)=O)cc1	0.1	-1.5	4.0	-4.4
COc1ccccc1N1CCN(C(=O)c2ncoc2-c2ccccc2C(F)(F)F)CC1	0.0	51.1*	-17.0	0.2
CC1C(=O)NN=C1C(=O)N/N=C\C=C\c1ccccc1 (centres undefined)	-0.3	-10.2	11.3	0.2
CCc1c(C)sc(NC(=O)C2C3C=CC(C3)C2C(=O)O)c1C(=O)OC(C)C (centres undefined)	-0.1	63.7*	-4.0	1.4
CCCC(=O)Nc1sc(C)c(C)c1C(=O)Nc1ccccc1	-0.1	4.7	3.5	-0.4
CCCN1C(=O)c2ccc(C(=O)Nc3ccc(O)cc3C)cc2C1=O	0.1	5.5	3.9	-1.7
O=C(CCC(=O)N/N=C/c1cccc([N+](=O)[O-])c1)N/N=C/c1cccc([N+](=O)[O-])c1	0.1	1.9	-4.7	-0.8
CNC(=O)c1ccc2c(c1)N=C(C)c1cc(Cl)ccc1S2	-0.1	1.8	-4.2	-0.3
O=C(CSc1ncccc1C(=O)O)c1ccc2c(c1)OCCO2	0.1	33.8*	-0.3	0.3
CC(C)CNc1nccn2c(-c3cccc4cccnc34)cnc12	-0.1	41.7*	-12.2	0.6
COc1ccc(CCNc2ncnc3ccccc23)cc1OC	-0.3	63.0*	-1.3	2.2
Cc1ccc(NC(=O)c2cc(-c3ccco3)on2)cc1C	-0.1	-67.9	-2.0	-0.6
CC(C)CC(=O)Nc1ccc(-c2cn3ccccc3n2)cc1	0.0	40.6*	6.7	-3.0
COc1ccc(C2C=C(c3ccc(Br)cc3)Nc3nc4ccccc4n32)cc1 (centres undefined)	0.0	-64.3	4.8	1.6
COc1ccc(-n2ncc3c(N4CCCCC4)ncnc32)cc1	0.4	90.8*	12.2	-7.9
O=C(Oc1nsnc1N1CCOCC1)c1ccc([N+](=O)[O-])cc1	0.0	-1.0	-2.7	0.2
c1ccc(-c2csc(Nc3ccnc(Nc4ccc(N5CCOCC5)cc4)c3)n2)cc1	-0.1	64.3*	-4.8	3.7
O=C(Nc1ccc2c3c(cccc13)CC2)c1cc(Br)ccc1Cl	-0.7	55.0*	-4.3	2.5
Cc1ccc(N2C(=O)NC(=O)/C(=C/c3cc4c(cc3[N+](=O)[O-])OCO4)C2=O)cc1	-0.3	-1.6	-0.1	0.0
N#Cc1ccc(-n2nnc3ccccc3c2=O)cc1C#N	-0.1	2.8	0.7	-0.4
CCCCOc1ccc(C(=O)NO)cc1OC	0.2	39.7*	-7.2	-0.9
CCN1C(=O)/C(=C/c2cc3c(cc2[N+](=O)[O-])OCO3)C(=O)NC1=S	-0.3	3.2	74.4*	2.2
O=C(c1ccc2ncsc2c1)N1CCOCC1	0.0	-8.0	-3.8	3.7
SMILES	FBW7 activator	TEAD-YAP block	MITF primary	GPR151 ag
Cc1ccc(C(C)C)c(OCC(=O)N/N=C/c2ccc(O)c(O)c2)c1	-0.1	46.5*	0.2	0.8
COc1ccc(C2C3=C(CCCC3=O)Nc3[nH]n(-c4ccccc4)c(=O)c32)c(OC)c1OC (centres undefined)	-0.2	-1.2	-3.3	1.0
COc1ccc(C(=O)N/N=C(\C)c2ccc(C#N)cc2)cc1OC	-0.1	41.1*	1.4	-0.7
COCCNc1ccc2ncc(-c3ccc4c(c3)OCO4)n2n1	0.1	39.3*	3.6	1.5
COc1ccc2c(c1)CCCN2C(=O)c1cc(OC)c(OC)c(OC)c1	0.1	45.1*	14.4	2.4
O=C(Nc1ccc(Br)cn1)c1cc(Br)ccc1Cl	0.8	43.0*	18.4	-0.7
CC1CCCCC1NC(=O)NCc1noc2ccccc12 (centres undefined)	0.2	-1.8	-13.2	-0.8
CC(=O)Oc1ccc2cc(NC(=O)c3cccc(C)c3)c(=O)oc2c1	0.3	38.1*	4.0	-3.0
NC(=O)c1cccc(-c2ccnc(Nc3ccc(N4CCOCC4)cc3)n2)c1	-0.3	-0.8	1.6	1.7
C=CCNC(=O)C(C)N1C(=O)c2cccc3cccc1c23 (centres undefined)	-0.1	-3.4	-1.2	0.5
CCOC(=O)C1=C(C)NC2=C(C(=O)CCC2)C1c1ccc(Cl)cc1Cl (centres undefined)	0.1	-4.0	7.8	0.1
COc1ccc(Cc2cnc(NC(=O)COc3ccccc3Cl)s2)cc1	0.0	58.0*	-14.0	0.6
Cc1nonc1C(=O)N/N=C/c1ccc(O)cc1O	-0.9	3.7	81.5*	-8.3
Cc1cnc(Nc2cnccn2)nc1NCc1cccc(C(F)(F)F)c1	-0.1	46.4*	7.5	1.8
O=C1C2=CC[C@H]3C(=O)N(c4cccc(Oc5ccccc5)c4)C(=O)[C@H]3[C@H]2[C@H](O)[C@@H]2O[C@H]12	-0.1	.	7.3	-1.0
O=C(Nc1ccccc1C(F)(F)F)c1ccc(CN2CCN(c3ccccc3)CC2)cc1	0.4	47.3*	0.6	-0.6
O=C(Oc1cccnc1)c1ccco1	0.1	-10.7	9.1	0.4
N#Cc1cccc(NC(=O)N2CCC3(CC2)OCc2ccccc2O3)c1	0.1	-5.2	-10.7	-1.2
Cc1ccc(NS(=O)(=O)CCOc2ccccc2)cc1F	0.7	38.8*	3.4	-2.2
CCC(CC)C(=O)Nc1ccc(S(=O)(=O)N2CCC(c3nc4ccccc4[nH]3)CC2)cc1	0.0	12.5	16.1	-0.1
C/C(CC(=O)Nc1cccc(C(F)(F)F)c1)=N\NC(=O)c1ccc2ccccc2c1	-0.1	51.5*	6.8	0.4
O=C(c1ccc(Cl)cc1)N1CCc2nc3ccccn3c(=O)c2C1	0.2	3.1	10.9	2.4
CCc1ccccc1Nc1nc(N)nc(CCl)n1	0.4	44.8*	12.8	0.5
O=C(Nc1cccc(O)c1)c1scc2c1CCCC2	-0.2	78.9*	-8.2	-3.7
CCOc1ccc(-n2c(=S)sc3c(=O)n(-c4ccccc4)c(SCc4cc(=O)n5cc(Cl)ccc5n4)nc32)cc1	0.4	-12.3	12.5	0.5
SMILES	FBW7 activator	TEAD-YAP block	MITF primary	GPR151 ag
Cc1ccccc1S(=O)Cc1ccc(C(=O)N2CCN(c3ccccn3)CC2)o1 (centres undefined)	0.1	42.2*	15.0	1.0
CCn1c(SCC(=O)Nc2ccccc2C#N)nnc1-c1ccccc1	0.0	-4.4	3.6	-0.9
Fc1ccc(-c2cc(NC3CC3)nc(-c3ccncc3)n2)cc1	0.0	13.6	3.8	1.6
O=[N+]([O-])c1cccc(-c2nc(N3CCCC3)c3ccccc3n2)c1	-0.1	-1.0	8.0	0.3
O=C(Nc1ccc(-c2ccc([N+](=O)[O-])cc2)cc1)c1ccccc1O	-0.1	45.3*	-1.6	-0.7
O=C(NCc1ccccc1)c1cccc(-c2cccs2)n1	0.3	16.0	3.1	-0.6
O=C(Nc1ccccc1)C(=O)NC1CC1	-0.1	-50.1	7.3	-3.8
CCN(c1ccccc1)S(=O)(=O)c1ccc2c(c1)oc(=O)n2C	-0.1	7.2	-10.1	0.2
